Assay outcomes (PubChem BioAssay)
A selection: hits, their analogues and other compounds. The true share with any hit is near 2.8%.
CtBP-E1A blk: inhibitors of CtBP/E1A interaction | AlphaScreen GST-E1A/His-CtBP binding, 1536-well; active compounds read low | activity change, % (test concentration not listed) | 0.49% of 340,000 active; in the data active = activity change below about -65%; inconclusive = mostly about -30% to -63%; also: % is scaled to controls: 0 for no effect and ±100 for the full control effect
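Steps: dispense buffer (Tris pH 8.0, NaCl 300 mM, TCEP 1 mM, BSA, Tween 20); add 5X protein mix (GST-E1A, His-CtBP, 125 nM each); pin 23 nL compound; 2 h at 37 °C, dark; add 5X beads (50 ug/mL); 1 h; read.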
TGFb SMAD3 inh: inhibitors of TGF-b signaling; HepG2 CAGA-GFP TGF-b/SMAD3 reporter, GFP fluorescence, 18 h; TGF-beta stimulated, 500 pg/mL final; Potency, µM (doses to about 46.1 µM), without a hit: at the top dose activity, negative = inhibition, actives largely listed as inhibitors; 1.2% of 410,000 active; AID 588855; also: potency is read from the fitted curve at half-maximal effect; % is scaled to controls: 0 for no effect and ±100 for the full control effect; nearly all actives have a fitted effect of over 65% in size
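Per well, imaged GFP fluorescence of HEPG2 CAGA-GFP cells gives the signal; cells get compound, then TGF-beta (500 pg/mL final), 18 h at 37 degrees C; %Activity versus -TGF-beta and +DMSO controls.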
HepG2 viability: kills HepG2 cells in TGF-b inhibitor counter-screen. HepG2 CAGA-GFP viability, ATP luminescence, 18 h. AID 588856. Potency, µM (highest dose often 46.1 µM), inactives show top-dose activity change, negative = cytotoxicity, hits mostly cytotoxic. 0.76% of 410,000 active; also: potency is read from the fitted curve at half-maximal effect
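HepG2 CAGA-GFP cells (1000/well, DMEM with 1% FBS) received compound, then TGF-beta at 500 pg/mL final, and were incubated 18 hours at 37 degrees C. Viability was read by CellTiter-Glo luminescence. Media-only wells were set as complete cell-killing and DMSO as no toxicity.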
S2 tox: reduces viability in counter-screen for ATXN expression inhibitors | Potency, µM (highest dose often 56.7 µM), usual class: cytotoxic | 0.49% of 400,000 active | S2 cells (HEK-293 line with an ATXN2-luciferase reporter) viability, CellTiter-Fluor protease fluorescence, 24 h; also: potency is read from the fitted curve at half-maximal effect; nearly all actives have a fitted effect of over 40% in size
Six1-Eya2 inh: Six1/Eya2 interaction inhibition; AlphaScreen GST-Six1/His-Eya2 binding, biochemical; active compounds read low; activity change, % (no concentration beside the values); Q15475+O00167; 0.56% of 360,000 active; AID 651725; in the data active = activity change below about -65%; inconclusive = mostly about -30% to -63%; also: % is scaled to controls: 0 for no effect and ±100 for the full control effect
Target sequence (O00167 whole entry, looked up): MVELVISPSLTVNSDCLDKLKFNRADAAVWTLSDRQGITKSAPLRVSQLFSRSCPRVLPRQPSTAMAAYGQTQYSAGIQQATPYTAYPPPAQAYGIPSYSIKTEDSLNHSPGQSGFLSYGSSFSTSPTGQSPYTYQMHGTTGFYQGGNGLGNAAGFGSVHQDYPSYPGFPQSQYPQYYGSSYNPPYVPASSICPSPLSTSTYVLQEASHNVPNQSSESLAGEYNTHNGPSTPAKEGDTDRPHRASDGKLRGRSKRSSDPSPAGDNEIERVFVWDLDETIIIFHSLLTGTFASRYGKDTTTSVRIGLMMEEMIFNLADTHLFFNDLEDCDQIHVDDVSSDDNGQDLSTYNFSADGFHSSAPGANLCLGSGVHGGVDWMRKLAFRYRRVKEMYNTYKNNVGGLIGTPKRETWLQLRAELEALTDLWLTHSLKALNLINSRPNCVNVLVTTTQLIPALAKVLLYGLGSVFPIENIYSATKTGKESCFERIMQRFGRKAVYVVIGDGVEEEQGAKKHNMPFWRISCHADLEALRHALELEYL
Target sequence (Q15475 whole entry, looked up): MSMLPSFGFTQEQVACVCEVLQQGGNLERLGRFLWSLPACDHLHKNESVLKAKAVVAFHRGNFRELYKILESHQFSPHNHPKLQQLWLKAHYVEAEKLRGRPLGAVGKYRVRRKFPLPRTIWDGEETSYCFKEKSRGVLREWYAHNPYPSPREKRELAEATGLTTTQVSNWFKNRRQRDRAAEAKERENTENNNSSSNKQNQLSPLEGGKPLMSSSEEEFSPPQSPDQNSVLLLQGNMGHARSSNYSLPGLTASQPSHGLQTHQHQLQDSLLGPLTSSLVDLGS
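AlphaScreen luminescence read after one hour at 37 °C in darkness. Pin-transferred compounds met GST-Six1 and His-Eya2 protein (5X stock 250 nM/500 nM) plus glutathione donor and Ni-chelate acceptor beads (5X, 50 ug/mL).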
ATXN2 expr inh: inhibitors of ATXN2 expression | HEK-293 ATXN2-luciferase reporter, luminescence, 24 h | Potency, µM (series often up to 57 µM), for the others: at the highest dose activity change, negative = inhibition, actives largely listed as inhibitors | 0.72% of 360,000 active | AID 1745845; also: potency is read from the fitted curve at half-maximal effect; % is scaled to controls: 0 for no effect and ±100 for the full control effect; nearly all actives have a fitted effect of over 55% in size
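qHTS (up to 57 uM final) was run with 24 h compound exposure of reporter cells at 37 °C. Each well was multiplexed: SteadyGlo luminescence measured ATXN2-luciferase expression after a fluorogenic Gly-Phe-AFC viability readout (25 uM final).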
* = called active by the depositor; i = inactive; ? = inconclusive; . = no result shown; ! = not active in a repeat. Unless noted, calls follow the shape of the dose curve; as a rule, active = well fitted curve in the direction sought with a large enough effect; inconclusive = small, poorly fitted or top-dose-only effect, or another doubt; inactive = no such curve, though single readings can be large; an effect the other way counts as inactive or inconclusive.

SMILES | CtBP-E1A blk | TGFb SMAD3 inh | HepG2 viability | S2 tox | Six1-Eya2 inh | ATXN2 expr inh
COc1ccc(/C=C/C(=O)O/N=C(\N)c2ccccn2)cc1OC | -73* | -3% | -1% | i | -9 | 60%
O=C(/C=C/c1ccc([N+](=O)[O-])cc1)c1ccccc(=O)c1O | 10 | 3.2µM* | -31% | . | -2 | ?
Nc1cccc2c1C(=O)N(C1CCC(=O)NC1=O)C2=O (configuration not stated) | . | . | . | . | . | 5%
COCc1c(C(=O)N2CCN(c3ccccc3)CC2)cnn1-c1nccc(-c2ccco2)n1 | . | . | . | i | . | .
Cc1c(CCC(=O)O)c(=O)oc2c(C)c3occ(-c4ccc(Br)cc4)c3cc12 | -84* | 23% | 17% | . | -85* | 10%
CCOc1cc(CNCCO)cc(Br)c1OCc1ccc(Cl)cc1Cl | -5 | ? | 16µM* | . | -4 | 20µM*
O=C(c1ccc(COc2ccc(Cl)cc2)o1)N1N=C(C(F)F)CC1(O)C(F)F (configuration not stated) | 6 | 22µM* | -85% | i | 0 | -13%
CCC(C)N(CCNC(=O)c1ccc2c(c1)NC(=O)c1ccccc1S2)C1CCCCC1 (configuration not stated) | 0 | ? | 11µM* | ? | 7 | ?
N#CC(C#N)=Cc1ccc(OC(=O)c2ccccn2)cc1 | ? | -12% | -10% | i | -68* | 25%
CC(C)(C)n1ncc2c(=O)n(Cc3cccc(-c4ccccc4)c3)cnc21 | . | ? | -28% | . | . | .
CC(=O)Nc1cc(C(=O)N2CCCC(C)C2)cc2ncn(CCc3ccccn3)c12 (configuration not stated) | . | . | . | i | . | .
CCOC(=O)CNC(c1ccccc1)c1cc(Br)ccc1NC(=O)CCN1CCOCC1 (configuration not stated) | . | ? | 13µM* | ? | 1 | .
CSc1nnc(NC(=O)c2cc(=O)c3cc(C)cc(C)c3o2)s1 | 3 | 1% | 7% | 25µM* | 3 | -11%
Cc1ccc(C(=O)N/N=C\c2ccc(-c3ccc(Cl)c(Cl)c3)o2)cn1 | -27 | 11µM* | -96% | ? | -10 | ?
CCN(CC)S(=O)(=O)c1cc(OC)ccc1N=Nc1ccc(O)c2ncccc12 | . | ? | -26% | . | -92* | .
Cc1cc2c(cc3c(SCc4ccc(Cl)cc4)nncn32)o1 | . | -2% | -23% | . | . | .
Cc1cc(C)nc(SCc2ccc(C(=O)N/N=C/c3cccc(O)c3O)cc2)n1 | -96* | 0% | -17% | ? | -95* | ?
O=C(C1CCCCC1)N(Cc1cccnc1)c1nc2c(F)cc(F)cc2s1 | . | 22µM* | -36% | . | . | .
CCCCCCCCCCCCCCCCOC(=O)N1CCN(/[N+]([O-])=N/Oc2ccc([N+](=O)[O-])cc2[N+](C)=O)CC1 | . | -3% | 2% | . | . | .
CCOc1ccc(NC(=O)c2c(NC(=O)CNCCN3CCOCC3)sc3c2CCC3)cc1 | -82* | ? | -34% | ? | ? | ?
COc1cc2ccccc2cc1C(=O)Nc1ccc(C)cc1 | . | ? | -61% | i | -5 | .
Cc1cc(N2CCN(C)CC2)nc2ccc(NC(=O)Nc3ccccc3)cc12 | . | ? | 13µM* | . | . | -19%
COc1ccccc1CCNC(=O)C1CCN(c2nnc(C)c3c(C)n(-c4ccc(C)cc4)nc23)CC1 | . | ? | 3.5µM*! | ? | 21 | -10%
CCOc1cc(/C=C/c2ccc3cccc([N+](=O)[O-])c3n2)ccc1OCC(=O)N(C)C | 0 | 2% | -30% | ? | ? | ?
C=CC(=O)N1CCc2ccc(-n3c(=O)ccc4cnc5ccc(-c6cnn(C)c6)cc5c43)cc21 | . | . | . | . | . | 15µM*
SMILES | CtBP-E1A blk | TGFb SMAD3 inh | HepG2 viability | S2 tox | Six1-Eya2 inh | ATXN2 expr inh
COc1ccc(-c2onc(C)c2-c2cnn(-c3ccccc3)c2)c(O)c1C | 0 | 8% | -15% | i | -5 | -3%
CCN(CC)S(=O)(=O)c1cc(NC(=O)C2CCN(c3ncnc4sc(C)c(C)c34)CC2)ccc1Cl | -4 | ? | -17% | ? | -18 | 11µM*
CCC1C(=O)NCCN1Cc1ccc2c(c1)CN(Cc1ccc(OC)cc1OC)CCO2 (configuration not stated) | . | . | . | i | . | .
O=C(Nc1ccc(Cc2ccncc2)cc1)c1ccc([N+](=O)[O-])o1 | -15 | 16µM* | -33% | i | 4 | 9%
Cc1cccc(C)c1C(O)c1ncc(-c2ccc(Cl)cc2)[nH]1 (configuration not stated) | -9 | -15% | -22% | i | -8 | -17%
O=C(/C=C/c1cccnc1)/C=C/c1cccnc1 | 5 | 3.5µM* | 6.3µM* | ? | -2 | ?
O=C(/C=C/c1ccc([N+](=O)[O-])cc1)c1cccs1 | -7 | -2% | -5% | i | 4 | 17%
CC1CCCCN1C(=O)COC(=O)c1ccc(S(C)(=O)=O)c([N+](=O)[O-])c1 (configuration not stated) | . | ? | 7.9µM* | . | . | .
CCOC(=O)c1c[nH]c(=S)n(-c2ccccc2)c1=O | 5 | ? | 3% | i | 1 | 6%
Cc1cc(C)c2sc(N(Cc3cccnc3)C(=O)CCS(=O)(=O)c3ccccc3)nc2c1 | . | 2.5µM* | 7.1µM* | . | . | .
C=CCc1ccccc1OCC(O)CN1CCN(CCN2C(=O)c3cccc4cccc(c34)C2=O)CC1 (configuration not stated) | -20 | 14µM* | -99% | ? | -14 | 28µM*
COc1ccccc1Cn1c(CNS(=O)(=O)c2ccc(C(C)C)cc2)nc2cccnc21 | . | ? | -13% | . | . | .
COc1cc(CNc2nc(C)c(-c3ccn(CC4CCCN(C)C4)n3)s2)ccc1F (configuration not stated) | . | . | . | i | . | .
CCOc1cc(/C=C/c2ccc3cccc([N+](=O)[O-])c3n2)ccc1O | ? | 13µM* | -35% | ? | ? | -8%
CCOC(=O)c1c(NC(=O)C(NCCN(C)C)c2ccccc2)sc2c1CCCC2 (configuration not stated) | -21 | ? | -105% | . | -19 | 28µM*
O=C(NC(c1ccc(Cl)cc1)c1c(O)ccc2ccccc12)c1ccccc1 (configuration not stated) | -16 | 11µM* | 18µM* | i | -1 | 13%
COc1cccc(C(=O)N2CCc3c(C(=O)NC(C)c4ccco4)c(OC)cc(=O)n3CC2)c1OC (configuration not stated) | . | . | . | i | . | .
COc1cccc(CNC(=O)N2CCc3c(sc4c3CCCC4)C2c2ccc(F)cc2)c1 (configuration not stated) | . | -5% | -18% | i | . | -18%
COc1ccc(C=CC(=O)Nc2ccccc2C(=O)O)cc1OC | . | . | . | . | . | 0.97µM*
Cc1sc2ncnc(SCC(=O)N3CCN(C(=O)c4ccco4)CC3)c2c1C | -11 | -28% | -20% | i | -12 | -16%
